Source: PubChem BioAssay (EPA / NIEHS)
Records with an inconclusive call do not appear. The source made the active and inactive calls. Rule for the calls, unless noted: active = hit-call score of the fitted dose curve at least 0.9, where 1 is the maximum; inconclusive = response in the unintended direction; inactive = score below 0.9.

biological target: human Peripheral-type Benzodiazepine Receptor (PBR), TSPO (gene 706) (UniProt P30536); assay: NVS_MP_hPBR: NovaScreen (NVS) Membrane Protein Assay for human Peripheral-type Benzodiazepine Receptor (PBR) (AID 2283331);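 note: hits reduce radioligand binding relative to DMSO baseline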
Sequence (P30536 whole entry, looked up): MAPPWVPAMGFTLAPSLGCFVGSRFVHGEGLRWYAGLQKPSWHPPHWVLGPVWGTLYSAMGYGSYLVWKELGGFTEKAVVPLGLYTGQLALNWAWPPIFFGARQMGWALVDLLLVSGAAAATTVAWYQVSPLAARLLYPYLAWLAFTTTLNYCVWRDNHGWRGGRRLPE
Procedure, shortened: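 Using human colon-derived membranes, this one-endpoint binding test reads radioligand loss by scintillation after 1 h. Screening started at 25 uM in duplicate, with positive and negative controls on every plate, and actives moved to dose series.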

outcome, inactive:
CC(C)(O)c1coc(S(=O)(=O)NC(=O)Nc2c3c(cc4c2CCC4)CCC3)c1
O=C(O)c1cccc(N(Cc2cccnc2)c2ccc(OC(F)F)c(OC(F)F)c2)c1

AC50, active:
COc1ccc2sc(C(=O)Nc3nnn[nH]3)c(OC(C)C)c2c1 25 µM
CC(C)CCO 15.8 µM
O=C(OC[C@H]1O[C@@H](OC(=O)c2cc(O)c(O)c(OC(=O)c3cc(O)c(O)c(O)c3)c2)[C@H](OC(=O)c2cc(O)c(O)c(OC(=O)c3cc(O)c(O)c(O)c3)c2)[C@@H](OC(=O)c2cc(O)c(O)c(OC(=O)c3cc(O)c(O)c(O)c3)c2)[C@@H]1OC(=O)c1cc(O)c(O)c(OC(=O)c2cc(O)c(O)c(O)c2)c1)c1cc(O)c(O)c(OC(=O)c2cc(O)c(O)c(O)c2)c1 5.11 µM

biological target: Glutamate receptor ionotropic, kainate 1 (Rattus norvegicus) (UniProt P22756); assay: NVS_IC_rKAR: NovaScreen (NVS) Ion Channel Assay for rat Kainic Acid Receptors (KAR) (AID 2283334; active = hit-call score of the fitted dose curve at least 0.9, where 1 is the maximum; inactive = score below 0.9)
Sequence (P22756 whole entry, looked up): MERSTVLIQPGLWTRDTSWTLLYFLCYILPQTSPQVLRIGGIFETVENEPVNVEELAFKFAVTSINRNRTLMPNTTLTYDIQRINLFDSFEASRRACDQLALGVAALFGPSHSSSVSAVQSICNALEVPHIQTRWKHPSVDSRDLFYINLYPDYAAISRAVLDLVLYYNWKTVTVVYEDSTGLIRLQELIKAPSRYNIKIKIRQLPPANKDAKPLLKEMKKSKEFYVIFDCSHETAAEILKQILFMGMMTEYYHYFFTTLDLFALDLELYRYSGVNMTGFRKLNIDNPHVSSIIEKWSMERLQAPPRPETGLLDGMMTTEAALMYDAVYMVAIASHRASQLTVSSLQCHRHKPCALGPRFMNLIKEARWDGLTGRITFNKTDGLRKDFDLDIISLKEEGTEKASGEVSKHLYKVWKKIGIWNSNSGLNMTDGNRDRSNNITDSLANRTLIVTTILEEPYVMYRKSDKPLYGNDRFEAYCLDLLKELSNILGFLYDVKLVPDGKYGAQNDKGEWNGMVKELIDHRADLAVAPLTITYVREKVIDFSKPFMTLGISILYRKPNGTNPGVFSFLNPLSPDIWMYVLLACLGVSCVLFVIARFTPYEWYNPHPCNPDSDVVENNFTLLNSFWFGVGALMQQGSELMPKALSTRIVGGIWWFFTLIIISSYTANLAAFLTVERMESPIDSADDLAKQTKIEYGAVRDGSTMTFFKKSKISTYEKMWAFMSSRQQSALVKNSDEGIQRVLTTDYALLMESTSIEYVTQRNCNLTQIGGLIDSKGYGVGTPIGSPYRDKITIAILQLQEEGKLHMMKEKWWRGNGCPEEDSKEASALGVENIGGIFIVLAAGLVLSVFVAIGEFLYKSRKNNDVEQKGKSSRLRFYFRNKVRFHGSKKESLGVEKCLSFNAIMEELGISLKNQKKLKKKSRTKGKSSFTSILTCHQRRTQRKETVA
Procedure, shortened: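 Rat forebrain membrane preparation incubated 1 h with radioligand and test chemical; bound signal read by filtration and scintillation. Single-concentration screen at 25 uM, then concentration series to 50 uM maximum.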

outcome, inactive:
CCC(C)(C)C(=O)O[C@H]1C[C@@H](C)C=C2C=C[C@H](C)[C@H](CC[C@@H]3C[C@@H](O)CC(=O)O3)[C@H]21
COc1ccc2sc(C(=O)Nc3nnn[nH]3)c(OC(C)C)c2c1
On1ccccc1=S
COC(=O)CC(=O)OC

biological target: rat Peripheral-type Benzodiazepine Receptor (PBR), Tspo (gene 24230) (UniProt P16257); assay: NVS_MP_rPBR: NovaScreen (NVS) Membrane Protein Assay for rat Peripheral-type Benzodiazepine Receptor (PBR) (AID 2283335)
Sequence (P16257 whole entry, looked up): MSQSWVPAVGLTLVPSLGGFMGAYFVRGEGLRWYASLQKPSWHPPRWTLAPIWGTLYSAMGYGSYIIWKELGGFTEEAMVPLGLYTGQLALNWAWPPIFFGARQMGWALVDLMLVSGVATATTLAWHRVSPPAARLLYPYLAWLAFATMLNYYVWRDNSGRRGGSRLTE
Procedure, shortened: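 Competitive displacement of specific radioligand from rat kidney membrane PBR, read by filtration and scintillation after 1 h. Compounds first tested at 25 uM in duplicate, then in concentration series; signal loss relative to DMSO.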

AC50, active:
COc1ccc2sc(C(=O)Nc3nnn[nH]3)c(OC(C)C)c2c1 25 µM
Cn1c(=O)cc(Oc2ccc(F)cc2F)c2cnc(NCC(C)(C)O)nc21 9.69 µM
O=C(OC[C@H]1O[C@@H](OC(=O)c2cc(O)c(O)c(OC(=O)c3cc(O)c(O)c(O)c3)c2)[C@H](OC(=O)c2cc(O)c(O)c(OC(=O)c3cc(O)c(O)c(O)c3)c2)[C@@H](OC(=O)c2cc(O)c(O)c(OC(=O)c3cc(O)c(O)c(O)c3)c2)[C@@H]1OC(=O)c1cc(O)c(O)c(OC(=O)c2cc(O)c(O)c(O)c2)c1)c1cc(O)c(O)c(OC(=O)c2cc(O)c(O)c(O)c2)c1 0.715 µM
O=C(O)c1cc(N=Nc2ccc(S(=O)(=O)Nc3ccccn3)cc2)ccc1O 0.655 µM
Cc1c(-c2cccnc2)c2ccccc2n1CCCCC(=O)O 9.13 µM

biological target: bovine Gamma-Aminobutyric Acid Type A Receptor Agonist (GABAR Agonist), GABRA1 (gene 780973) (UniProt P08219); assay: NVS_LGIC_bGABAR_Agonist: NovaScreen (NVS) Ligand-Gated Ion Channel Assay for bovine Gamma-Aminobutyric Acid Type A Receptor Agonist (GABAR Agonist) (AID 2283338)
Sequence (P08219 whole entry, looked up): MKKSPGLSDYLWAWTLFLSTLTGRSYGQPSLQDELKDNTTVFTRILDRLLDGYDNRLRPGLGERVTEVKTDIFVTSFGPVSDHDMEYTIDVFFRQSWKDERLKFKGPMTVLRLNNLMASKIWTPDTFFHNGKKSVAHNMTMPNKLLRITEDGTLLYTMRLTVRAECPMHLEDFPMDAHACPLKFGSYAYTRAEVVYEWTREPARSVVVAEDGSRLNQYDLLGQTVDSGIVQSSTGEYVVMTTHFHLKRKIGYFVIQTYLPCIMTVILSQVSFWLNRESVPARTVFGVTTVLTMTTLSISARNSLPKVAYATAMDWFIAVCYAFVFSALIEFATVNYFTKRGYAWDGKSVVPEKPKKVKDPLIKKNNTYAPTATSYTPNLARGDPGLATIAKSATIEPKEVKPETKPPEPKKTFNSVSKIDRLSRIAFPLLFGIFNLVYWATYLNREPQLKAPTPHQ
Procedure, shortened: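 Radioligand binding to bovine cerebellar membranes in agonist format, read by filter-based scintillation counting after 1 h. Primary screen in duplicate at 25 uM, with actives followed in concentration series. Gain of signal versus DMSO.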

AC50, active:
Nc1cccc(N)c1 6.48 µM
O=C(O)CCN(C1(C(=O)NO)CCCC1)S(=O)(=O)c1ccc(Oc2ccc(F)cc2)cc1 7.72 µM

outcome, inactive:
Cc1ccc(C)c(O)c1
CCCCCCCCCCCCCCCO
CC(=O)OC[C@H]1O[C@@](COC(C)=O)(O[C@H]2O[C@H](COC(C)=O)[C@@H](OC(C)=O)[C@H](OC(C)=O)[C@H]2OC(C)=O)[C@@H](OC(C)=O)[C@@H]1OC(C)=O
